Drawing on PubChem BioAssay AID485317 (Broad Institute, 2010), this text covers inhibition for 90 compounds.

The whole screen tested about 290,000 compounds, of which about 11,000 (3.8%) were called active. What follows is part of a selection rich in actives, with near analogues and random picks from the rest. A number with no mark means an inactive call.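 The calls were made as follows: active = mean replicate inhibition above about 79%, with every replicate also reaching it (limit read from the data); inconclusive = only one of the two criteria met; inactive = mean below limit and not every replicate reaching it.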

The target of the assay is FAD-linked sulfhydryl oxidase ALR (Homo sapiens) (UniProt P55789). In words: ALR-catalysed DTT oxidation blockers – biochemical, H2O2 detection, HRP-luminol luminescence, single point, primary screen (AID 485317). The note with it: purified ALR, active compounds read high, concentration not given here.
FAD-linked sulfhydryl oxidase ALR (Homo sapiens), sequence (P55789 whole entry, looked up): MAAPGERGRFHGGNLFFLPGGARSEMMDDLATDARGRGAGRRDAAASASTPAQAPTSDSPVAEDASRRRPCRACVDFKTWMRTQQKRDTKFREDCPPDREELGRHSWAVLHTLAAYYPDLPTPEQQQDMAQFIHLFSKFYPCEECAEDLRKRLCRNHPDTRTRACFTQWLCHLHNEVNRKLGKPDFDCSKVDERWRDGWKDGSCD
Consider `CN(Cc1cccs1)C(=O)CN1C(=O)c2ccccc2S1(=O)=O`, for which the inhibition was 1.6%.

On to `COCCn1c(C)cc(C(=O)CSc2nnc(C3CC3)n2C2CC2)c1C`, for which the inhibition was 13.1%.

In the case of `CCC(=O)NC(=S)Nc1ccc(NC(=O)c2ccco2)c(Cl)c1`, the inhibition was -18.1%.

For the compound `CCN(C[C@H]1N[C@@](CC)(C(=O)OC)[C@H]2C(=O)N(C)C(=O)[C@@H]12)C(=O)Nc1ccc(F)cc1`, the inhibition was 0.784%.

`C[C@@H]1NC(=O)[C@@]2(C)[C@@H](c3ccccc3)[C@H]3COc4ccccc4[C@@H]3N2C1=O`: the inhibition is 0.598%.

With `Oc1ccc2ccccc2c1N=Nc1nccs1`, the inhibition is -13.2%.

On to `COc1ccc(-c2cc(-c3ccc(N)cc3)nc(N)c2C#N)cc1OC`, for which the inhibition was 98.9% (active).

For `Cc1cc(C(=O)NNC(=O)c2ccccc2O)c(C)o1`, the inhibition was 1.52%.

Turning to `COc1cc(/C=C(\C#N)c2nc3ccccc3[nH]2)ccc1O`, the inhibition was 99% (active).

As for `COc1ccc(-c2nc3cnccn3c2NC(C)(C)CC(C)(C)C)cc1O`, the inhibition is 99.6% (active).

`CCOc1cc(-c2cc(-c3ccc(OC)cc3)nc(N)c2C#N)ccc1O`: the inhibition is 41.9%.

For the compound `CC(=O)Nc1ccc(C(=O)CSc2nc3ccc(C)cc3[nH]2)cc1`, the inhibition was 97.9% (active).

Turning to `O=C(NC(=S)Nc1ccc(Br)cc1F)C1CCCCC1`, the inhibition is -2.71%.

In the case of `Cc1nc(-c2ccc(F)cc2)c(CC(=O)Nc2cc(S(=O)(=O)N3CCCCC3)ccc2C)s1`, the inhibition was -9.47%.

For `N#Cc1ccc(CN2CCN(CC(=O)Nc3ccccc3C(=O)NC3CC3)CC2)cc1`, the inhibition is -2.66%.

Take `Cc1nnc(SCC2=C(C(=O)O)N3C(=O)C(NC(=O)Cn4nc(C)c(Cl)c4C)C3SC2)s1` (stereo not given): the inhibition was -10.4%.

For `COc1ccc(C)cc1NC(=O)CSc1nc(SC)ns1`, the inhibition was -1.75%.

With `COc1ccc(-c2cnc(SCCNC(=O)c3ccc4c(c3)OCO4)[nH]2)cc1`, the inhibition was 14.2%.

Turning to `O=C(COC(=O)c1ccc(Br)o1)NC12CC3CC(CC(C3)C1)C2`, the inhibition is -1.81%.

Consider `O=c1c2ccccc2ncn1/N=C/c1ccccc1`, for which the inhibition was -10.9%.

As for `O=C(CN1CCC(O)(c2ccccc2)CC1)Nc1ccc2c(c1)OCCO2`, the inhibition is -15.8%.

On to `O=c1cc(CCl)nc2scc(-c3ccccc3)n12`, for which the inhibition was 60.8%.

Regarding `CC(C)(C)OC(=O)C[C@@H]1C/C=C\C[C@@H](CC(=O)NCCO)C(=O)N[C@H](Cc2c[nH]c3ccccc23)COC1=O`, the inhibition is -9.99%.

Turning to `CCOC(=O)Cc1csc(NC(=O)COc2ccc3c(C)cc(=O)oc3c2)n1`, the inhibition was -3.23%.

With `CCCNC(=O)CCn1cc(-c2ccc(OC)cc2)nc1CCN`, the inhibition is 10.4%.

As for `CC(=O)c1cccc(OCC(=O)OCC(=O)Nc2cc(S(=O)(=O)N3CCCCC3)ccc2C)c1`, the inhibition is -1.77%.

For the compound `N#Cc1nc(-c2cccc3ccccc23)oc1N`, the inhibition was 0.469%.

For the compound `Cc1ccc(S(=O)(=O)N2CCN(C)CC2)cc1`, the inhibition was -6.86%.

In the case of `O=S(=O)(c1cccc(-c2nnc3n2CCCCC3)c1)N1CCOCC1`, the inhibition was -3.91%.

With `CC1CCN(C(=O)c2ccc(CSc3ccc(Cl)cc3)cc2)CC1`, the inhibition was -6.8%.

With `COc1ccc(C(=O)COC(=O)c2c(C)noc2C)cc1Cl`, the inhibition was 1.08%.

In the case of `O=C(N/N=C/c1ccc(O)c(O)c1)C1c2ccccc2Oc2ccccc21`, the inhibition is 99% (active).

Turning to `Cc1cccc(OCC(=O)OCC(=O)Nc2ccc(Cl)cn2)c1`, the inhibition was 0.248%.

With `C=CCNC(=S)N1CCc2[nH]c3ccccc3c2C1`, the inhibition is 98.3% (active).

On to `Cc1ccc(NNC(=O)c2cccs2)cc1Cl`, for which the inhibition is 2.62%.

`Cc1ccc(CCC(=O)Nc2ncc(Cc3cc(Cl)ccc3Cl)s2)o1`: the inhibition was 53.6%.

With `CCOC(=O)N1CCN(Cc2nc3c(c(=O)n(C)c(=O)n3C)n2Cc2ccccc2)CC1`, the inhibition was -3.2%.

Turning to `Cc1cc(C(=O)Nc2nnc(C3CC3)s2)c(C)s1`, the inhibition is -0.2%.

Regarding `CCOC(=O)[C@H]1[C@H]2COc3cc(OC)ccc3[C@@H]2N2C(=O)CN(Cc3ccc(Cl)cc3)C(=O)[C@@]12C`, the inhibition is -2.14%.

For `O=C1C=C(c2cc(C(F)(F)F)cc(C(F)(F)F)c2)C[C@@H](c2ccc3c(c2)OCO3)C1`, the inhibition was -3.13%.

Turning to `CCOc1ccc(S(=O)(=O)Nc2ccc(OC)nc2)cc1`, the inhibition was -0.795%.

With `CN(C)S(=O)(=O)c1cccc(NC(=O)COc2ccc3ccccc3c2)c1`, the inhibition was -11.4%.

Turning to `CC1=NN(C(=O)c2ccccc2Br)C(O)(c2cccnc2)C1` (stereo not given), the inhibition is -2.8%.

Take `Cc1cccc(N2C(=O)SC(N(CC(=O)O)c3cccc(C)c3)C2=O)c1` (stereo not given): the inhibition is 98.6% (active).

On to `COc1ccc(N2CCN(S(=O)(=O)c3cc4c5c(c3)C(C)C(=O)N5CCC4)CC2)cc1` (stereo not given), for which the inhibition is 22.9%.

For `COc1cccc(CNC(C)C(=O)Nc2ccc(S(=O)(=O)N3CCCC3)cc2)c1` (stereo not given), the inhibition is -0.631%.

Consider `CN(C)N=Nc1ccc2nc[nH]c2c1`, for which the inhibition is 92.1% (active).

Consider `CC1=NN(C(=O)c2ccc(Br)cc2)C(O)(c2ccccc2)C1` (stereo not given), for which the inhibition is 82.1% (active).

In the case of `CCC(=O)NNc1cc(=O)c2c(=O)n(C)c(=O)n(C)c2[nH]1`, the inhibition is -4.74%.

Consider `CN(CC(=O)Nc1c(Cl)cccc1Cl)C(=O)CC1OC(=O)c2ccccc21` (stereo not given), for which the inhibition is 1.28%.

In the case of `COc1cccc2sc(NNC(=O)c3nc4ccccc4s3)nc12`, the inhibition is 93.7% (active).

Turning to `C=CCSc1ccc(S(=O)(=O)N2CCN(C)CC2)cn1`, the inhibition was 0.831%.

For the compound `COc1ccc2cc(C(=O)NCC3CCCO3)[nH]c2c1` (stereo not given), the inhibition was -17.8%.

Take `Cc1ccc(CC(=O)Nc2ccc(S(=O)(=O)N3CCOCC3)cc2)cc1C`: the inhibition is -2.53%.

Turning to `S=C(NCCc1ccccc1)Nc1ccccc1`, the inhibition was 12.6%.

As to `Cc1cccc(NC(=O)CSc2nc3[nH]ncc3c(=O)[nH]2)c1`, the inhibition was 1.74%.

As for `COc1ccc(CNC(=O)C2CCCC2)cc1`, the inhibition was -0.518%.

As for `COc1cc(/C=N/NC(=S)Nc2cccnc2)cc(OC)c1O`, the inhibition was 95% (active).

For the compound `O=C(CN1C(=O)NC2(CCCC2)C1=O)Nc1cc(C(F)(F)F)ccc1N1CCOCC1`, the inhibition is -1.5%.

Turning to `C=CCC(NCc1ccco1)c1ccc(OC)cc1` (stereo not given), the inhibition is 1.8%.

With `COc1cc(/C=C/C(=O)OCC(=O)Nc2cccc(Oc3ccccc3)c2)ccc1O`, the inhibition was -5.43%.

For the compound `CC(Oc1ccc(F)cc1)C(=O)Nc1cc(S(=O)(=O)N2CCOCC2)ccc1N1CCN(C)CC1` (stereo not given), the inhibition is 24.9%.

Turning to `CCCC[C@@H]1CN=C(N)N1CCCC`, the inhibition is 4.8%.

Take `C[C@H](CO)N1C[C@H](C)[C@H](CN(C)C(=O)Nc2ccc(C(F)(F)F)cc2)Oc2c(NC(=O)c3ccncc3)cccc2C1=O`: the inhibition is -1.8%.

With `O=C(CSc1nnc(-c2cccnc2)n1Cc1ccco1)c1ccc(Cl)c(Cl)c1`, the inhibition is 98.2% (active).

Consider `COc1ccc([N+](=O)[O-])cc1-c1nc2ccccc2nc1-c1ccccc1`, for which the inhibition was -10.3%.

On to `Cc1ccc(CSCC(N)C(=O)O)cc1` (stereo not given), for which the inhibition is 99.1% (active).

As to `Cc1cc(O)c(C2(O)C(=O)Nc3ccccc32)cc1C` (stereo not given), the inhibition is 16.1%.

For the compound `CN(C)/C=C1\C=C(c2ccccc2)OC1=O`, the inhibition is -9.29%.

Consider `O=C1OC(/C=C/c2ccccc2)=NC/1=C/c1ccco1`, for which the inhibition was 9.93%.

As to `CCCCN(C(=O)C1CCC1)c1c(N)n(Cc2ccccc2)c(=O)[nH]c1=O`, the inhibition is 7.79%.

As to `O=C(CSCc1ccc([N+](=O)[O-])cc1)NCCSCc1ccccc1`, the inhibition is -10.2%.

As to `COc1ccc(Cl)cc1CSc1ncn[nH]1`, the inhibition is 3.36%.

Consider `Cc1ccc2c(c1)C(O)(CC(=O)c1cccnc1)C(=O)N2` (stereo not given), for which the inhibition was -0.959%.

Consider `Nn1c(SCC(=O)Nc2nccs2)nncc1=O`, for which the inhibition is 98.8% (active).

In the case of `Cc1csc(=O)n1CC(=O)Nc1ccc(S(C)(=O)=O)cc1`, the inhibition is 2.59%.

Turning to `Cc1ccc(S(=O)(=O)NCC(=O)NNC(=O)c2ccc(Br)cc2)cc1C`, the inhibition is -2.29%.

As for `Cc1ccc(NC(=O)CSCC(=O)Nc2sccc2C#N)cc1`, the inhibition was 98.7% (active).

As for `Cn1c(SCC(=O)Nc2ccc(N3CCOCC3)cc2)nnc1C(F)(F)F`, the inhibition is 93.8% (active).

Consider `Cc1ccc(OCc2n[nH]c(=S)n2-c2ccccc2)cc1`, for which the inhibition is 65.2%.

As to `Cc1cccc(NS(=O)(=O)c2ccc(C)c(C(=O)NCC(c3ccccc3)N(C)C)c2)c1` (stereo not given), the inhibition is -16.5%.

For `CCCC(=O)N1c2ccc(-c3csc(N)n3)cc2CC1C` (stereo not given), the inhibition was 98.9% (active).

On to `CCOC(=O)CCCCCC(=O)Nc1ccc2c(c1)CC(=O)N([C@@H](C)CO)C[C@H](C)[C@@H](CN(C)Cc1ccccc1)O2`, for which the inhibition is -2.17%.

On to `O=C(N=C1SC2CS(=O)(=O)CC2N1c1ccccc1)c1ccccc1` (stereo not given), for which the inhibition is -1.67%.

Take `CCn1c(=S)[nH]c2cc(S(=O)(=O)N3CCOCC3)ccc21`: the inhibition was 67.1%.

With `COc1ccc(S(=O)(=O)/N=C2\C=C(NS(=O)(=O)c3ccccc3)C(=O)c3ccccc32)cc1`, the inhibition is 87.5% (active).

On to `CC1Sc2ccc(C(=O)NCc3ccccc3Cl)cc2NC1=O` (stereo not given), for which the inhibition was -5.05%.

Take `c1ccc(-c2nnc(SCc3nc4ccccc4[nH]3)o2)cc1`: the inhibition is -5.4%.

`CC1CC(=S)Nc2ccccc2N1Cc1ccccc1` (stereo not given): the inhibition was 99% (active).

Turning to `O=C1NC[C@@H](c2ccccc2)OC(=O)[C@H](Cc2ccc(F)cc2)CC/C=C/C[C@H]1CC(=O)N(CCO)Cc1ccccc1`, the inhibition was -7.53%.

In general, inhibition refers to the drop in the measured response relative to a control, in per cent.
